The campaign covered roughly 5,500 compounds. About 2,000 (36%) were called active. About 18% were inconclusive and are not listed. This is one part of the list. Values without a mark were called inactive. Rule as the data show it: active = normalized growth mostly below about 0.91 (no sharp cut-off); inconclusive = no clear call, values can overlap the other calls; inactive = mostly above about 0.92.
Experiment: chemical genetic growth profiling, strain panel (AID 1159580);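 also: tested at 20 µM; growth read once vehicle control cultures reached saturation at 30 °C; 1 = growth at the plate median or of vehicle wells; lower values mean less growth of the strain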
Conditions: growth OD

**Q.** Which normalized growth (S. cerevisiae deletion strains, locus YJR043C, strain POL32, hits give low values) does the source give for `O=C(O)CF` here?
**A.** The normalized growth was 0.984.

**Q.** What about the normalized growth (S. cerevisiae deletion strains, locus YJR075W, strain HOC1, hits give low values) of the same molecule?
**A.** Its normalized growth is 0.992.

**Q.** What about the normalized growth (S. cerevisiae deletion strains, locus YKL009W, strain mrt4, hits give low values) of the same molecule?
**A.** Its normalized growth is 0.915.

**Q.** And the normalized growth (S. cerevisiae deletion strains, locus YKL068W, hits give low values)?
**A.** The normalized growth was 1.01.

**Q.** And the normalized growth (S. cerevisiae deletion strains, locus YKL085W, strain MDH1 (second series), hits give low values)?
**A.** Its normalized growth is 1.

**Q.** And the normalized growth (S. cerevisiae deletion strains, locus YKL085W, strain MDH1, hits give low values)?
**A.** Its normalized growth is 1.

**Q.** And the normalized growth (S. cerevisiae deletion strains, locus YKL160W, strain elf1, hits give low values)?
**A.** Its normalized growth is 0.988.

**Q.** What about the normalized growth (S. cerevisiae deletion strains, locus YKL190W, strain CNB1, hits give low values) of the same molecule?
**A.** The normalized growth was 1.

**Q.** And the normalized growth (S. cerevisiae deletion strains, locus YKR001C, strain vps1, hits give low values)?
**A.** The normalized growth was 0.976.

**Q.** What about the normalized growth (S. cerevisiae deletion strains, locus YKR026C, strain gcn3, hits give low values) of the same molecule?
**A.** The normalized growth was 1.03.

**Q.** And the normalized growth (S. cerevisiae deletion strains, locus YKR091W, strain srl3, hits give low values)?
**A.** Its normalized growth is 1.02.

**Q.** And the normalized growth (S. cerevisiae deletion strains, locus YLL001W, strain dnm1, hits give low values)?
**A.** The normalized growth was 1.02.

**Q.** What about the normalized growth (S. cerevisiae deletion strains, locus YLL026W, hits give low values) of the same molecule?
**A.** The normalized growth was 1.01.

**Q.** And the normalized growth (S. cerevisiae deletion strains, locus YLL041C, strain sdh2, hits give low values)?
**A.** Its normalized growth is 1.03.

**Q.** And the normalized growth (S. cerevisiae deletion strains, locus YLR027C, strain aat2, hits give low values)?
**A.** Its normalized growth is 1.01.

**Q.** And the normalized growth (S. cerevisiae deletion strains, locus YLR039C, strain RIC1, hits give low values)?
**A.** The normalized growth was 0.997.

**Q.** And the normalized growth (S. cerevisiae deletion strains, locus YLR058C, strain SHM2, hits give low values)?
**A.** Its normalized growth is 0.993.

**Q.** What about the normalized growth (S. cerevisiae deletion strains, locus YLR102C, strain apc9, hits give low values) of the same molecule?
**A.** The normalized growth was 0.99.

**Q.** What about the normalized growth (S. cerevisiae deletion strains, locus YLR221C, strain rsa3, hits give low values) of the same molecule?
**A.** Its normalized growth is 1.03.

**Q.** And the normalized growth (S. cerevisiae deletion strains, locus YLR258W, strain gsy2, hits give low values)?
**A.** The normalized growth was 1.04.

**Q.** And the normalized growth (S. cerevisiae deletion strains, locus YLR262C, strain YPT6 (second series), hits give low values)?
**A.** The normalized growth was 1.04.

**Q.** And the normalized growth (S. cerevisiae deletion strains, locus YLR262C, strain YPT6, hits give low values)?
**A.** The normalized growth was 1.01.

**Q.** And the normalized growth (S. cerevisiae deletion strains, locus YLR268W, strain sec22, hits give low values)?
**A.** The normalized growth was 0.974.

**Q.** And the normalized growth (S. cerevisiae deletion strains, locus YLR320W, strain mms22, hits give low values)?
**A.** Its normalized growth is 1.04.

**Q.** And the normalized growth (S. cerevisiae deletion strains, locus YLR330W, strain CHS5, hits give low values)?
**A.** Its normalized growth is 0.991.

**Q.** And the normalized growth (S. cerevisiae deletion strains, locus YLR342W, strain FKS1 (second series), hits give low values)?
**A.** Its normalized growth is 0.989.

**Q.** And the normalized growth (S. cerevisiae deletion strains, locus YLR342W, strain FKS1, hits give low values)?
**A.** The normalized growth was 1.02.

**Q.** What about the normalized growth (S. cerevisiae deletion strains, locus YLR357W, strain rsc2, hits give low values) of the same molecule?
**A.** Its normalized growth is 1.02.

**Q.** And the normalized growth (S. cerevisiae deletion strains, locus YLR370C, strain arc18, hits give low values)?
**A.** The normalized growth was 1.04.

**Q.** And the normalized growth (S. cerevisiae deletion strains, locus YLR371W, strain rom2, hits give low values)?
**A.** Its normalized growth is 0.968.

**Q.** What about the normalized growth (S. cerevisiae deletion strains, locus YLR384C, strain iki3, hits give low values) of the same molecule?
**A.** The normalized growth was 1.02.

**Q.** And the normalized growth (S. cerevisiae deletion strains, locus YLR418C, strain cdc73, hits give low values)?
**A.** Its normalized growth is 1.04.

**Q.** What about the normalized growth (S. cerevisiae deletion strains, locus YML016C, strain PPZ1, hits give low values) of the same molecule?
**A.** The normalized growth was 0.99.

**Q.** And the normalized growth (S. cerevisiae deletion strains, locus YML032C, strain rad52, hits give low values)?
**A.** The normalized growth was 0.947.

**Q.** What about the normalized growth (S. cerevisiae deletion strains, locus YML120C, strain ndi1, hits give low values) of the same molecule?
**A.** Its normalized growth is 1.04.

**Q.** And the normalized growth (S. cerevisiae deletion strains, locus YML124C, strain tub3, hits give low values)?
**A.** Its normalized growth is 0.985.

**Q.** What about the normalized growth (S. cerevisiae deletion strains, locus YMR058W, strain fet3, hits give low values) of the same molecule?
**A.** The normalized growth was 1.02.

**Q.** And the normalized growth (S. cerevisiae deletion strains, locus YMR078C, strain ctf18, hits give low values)?
**A.** Its normalized growth is 0.984.

**Q.** And the normalized growth (S. cerevisiae deletion strains, locus YMR125W, strain sto1, hits give low values)?
**A.** Its normalized growth is 0.986.

**Q.** And the normalized growth (S. cerevisiae deletion strains, locus YMR129W, hits give low values)?
**A.** The normalized growth was 1.02.

**Q.** What about the normalized growth (S. cerevisiae deletion strains, locus YMR205C, strain PFK2, hits give low values) of the same molecule?
**A.** Its normalized growth is 1.02.

**Q.** What about the normalized growth (S. cerevisiae deletion strains, locus YMR223W, strain ubp8, hits give low values) of the same molecule?
**A.** The normalized growth was 0.94.

**Q.** What about the normalized growth (S. cerevisiae deletion strains, locus YMR231W, strain pep5, hits give low values) of the same molecule?
**A.** Its normalized growth is 1.02.

**Q.** And the normalized growth (S. cerevisiae deletion strains, locus YMR263W, strain SAP30, hits give low values)?
**A.** The normalized growth was 1.02.

**Q.** And the normalized growth (S. cerevisiae deletion strains, locus YMR307W, strain GAS1, hits give low values)?
**A.** The normalized growth was 0.945.

**Q.** What about the normalized growth (S. cerevisiae deletion strains, locus YNL067W, strain RPL9B, hits give low values) of the same molecule?
**A.** The normalized growth was 1.02.

**Q.** What about the normalized growth (S. cerevisiae deletion strains, locus YNL071W, strain lat1, hits give low values) of the same molecule?
**A.** Its normalized growth is 1.03.

**Q.** And the normalized growth (S. cerevisiae deletion strains, locus YNL128W, strain TEP1, hits give low values)?
**A.** Its normalized growth is 1.01.

**Q.** And the normalized growth (S. cerevisiae deletion strains, locus YNL153C, strain GIM3, hits give low values)?
**A.** Its normalized growth is 1.04.

**Q.** And the normalized growth (S. cerevisiae deletion strains, locus YNL209W, strain ssb2, hits give low values)?
**A.** The normalized growth was 1.02.

**Q.** What about the normalized growth (S. cerevisiae deletion strains, locus YNL233W, strain BNI4, hits give low values) of the same molecule?
**A.** Its normalized growth is 1.02.

**Q.** And the normalized growth (S. cerevisiae deletion strains, locus YNL248C, strain rpa49, hits give low values)?
**A.** The normalized growth was 0.972.

**Q.** What about the normalized growth (S. cerevisiae deletion strains, locus YNL250W, strain rad50, hits give low values) of the same molecule?
**A.** Its normalized growth is 0.987.

**Q.** What about the normalized growth (S. cerevisiae deletion strains, locus YNL271C, strain bni1, hits give low values) of the same molecule?
**A.** The normalized growth was 0.985.

**Q.** And the normalized growth (S. cerevisiae deletion strains, locus YNL298W, strain CLA4, hits give low values)?
**A.** The normalized growth was 0.94.

**Q.** And the normalized growth (S. cerevisiae deletion strains, locus YNL307C, strain MCK1, hits give low values)?
**A.** Its normalized growth is 0.954.

**Q.** And the normalized growth (S. cerevisiae deletion strains, locus YNL322C, strain KRE1 (second series), hits give low values)?
**A.** Its normalized growth is 1.02.

**Q.** And the normalized growth (S. cerevisiae deletion strains, locus YNL322C, strain KRE1, hits give low values)?
**A.** The normalized growth was 1.

**Q.** What about the normalized growth (S. cerevisiae deletion strains, locus YNR049C, strain mso1, hits give low values) of the same molecule?
**A.** The normalized growth was 1.02.

**Q.** What about the normalized growth (S. cerevisiae deletion strains, locus YNR052C, strain pop2, hits give low values) of the same molecule?
**A.** The normalized growth was 0.949.

**Q.** What about the normalized growth (S. cerevisiae deletion strains, locus YOL006C, strain TOP1, hits give low values) of the same molecule?
**A.** The normalized growth was 0.988.

**Q.** What about the normalized growth (S. cerevisiae deletion strains, locus YOL012C, strain htz1) of the same molecule?
**A.** The normalized growth was 1.93.

**Q.** What about the normalized growth (S. cerevisiae deletion strains, locus YOL147C, strain pex11, hits give low values) of the same molecule?
**A.** Its normalized growth is 0.993.

**Q.** What about the normalized growth (S. cerevisiae deletion strains, locus YOR001W, strain rrp6, hits give low values) of the same molecule?
**A.** The normalized growth was 1.03.

**Q.** What about the normalized growth (S. cerevisiae deletion strains, locus YOR061W, strain CKA2, hits give low values) of the same molecule?
**A.** Its normalized growth is 0.975.

**Q.** What about the normalized growth (S. cerevisiae deletion strains, locus YOR069W, strain VPS5, hits give low values) of the same molecule?
**A.** The normalized growth was 0.99.

**Q.** And the normalized growth (S. cerevisiae deletion strains, locus YOR070C, strain gyp1, hits give low values)?
**A.** Its normalized growth is 1.02.

**Q.** What about the normalized growth (S. cerevisiae deletion strains, locus YOR080W, strain dia2, hits give low values) of the same molecule?
**A.** The normalized growth was 1.02.

**Q.** And the normalized growth (S. cerevisiae deletion strains, locus YOR083W, strain WHI5, hits give low values)?
**A.** The normalized growth was 0.992.

**Q.** And the normalized growth (S. cerevisiae deletion strains, locus YOR106W, strain vam3, hits give low values)?
**A.** Its normalized growth is 0.998.

**Q.** What about the normalized growth (S. cerevisiae deletion strains, locus YOR136W, strain idh2, hits give low values) of the same molecule?
**A.** Its normalized growth is 0.978.

**Q.** And the normalized growth (S. cerevisiae deletion strains, locus YOR144C, strain elg1, hits give low values)?
**A.** Its normalized growth is 0.987.

**Q.** What about the normalized growth (S. cerevisiae deletion strains, locus YOR184W, strain ser1, hits give low values) of the same molecule?
**A.** The normalized growth was 0.872 (active).

**Q.** And the normalized growth (S. cerevisiae deletion strains, locus YOR265W, strain rbl2, hits give low values)?
**A.** Its normalized growth is 1.02.

**Q.** And the normalized growth (S. cerevisiae deletion strains, locus YOR270C, strain vph1, hits give low values)?
**A.** The normalized growth was 1.02.

**Q.** And the normalized growth (S. cerevisiae deletion strains, locus YOR290C, strain snf2, hits give low values)?
**A.** Its normalized growth is 1.02.

**Q.** And the normalized growth (S. cerevisiae deletion strains, locus YOR316C, strain cot1, hits give low values)?
**A.** Its normalized growth is 0.984.

**Q.** What about the normalized growth (S. cerevisiae deletion strains, locus YPL051W, strain arl3, hits give low values) of the same molecule?
**A.** Its normalized growth is 1.

**Q.** What about the normalized growth (S. cerevisiae deletion strains, locus YPL055C, strain LGE1, hits give low values) of the same molecule?
**A.** The normalized growth was 1.04.

**Q.** What about the normalized growth (S. cerevisiae deletion strains, locus YPL078C, strain atp4, hits give low values) of the same molecule?
**A.** The normalized growth was 0.982.

**Q.** And the normalized growth (S. cerevisiae deletion strains, locus YPL106C, strain sse1, hits give low values)?
**A.** Its normalized growth is 1.06.

**Q.** What about the normalized growth (S. cerevisiae deletion strains, locus YPL240C, strain hsp82, hits give low values) of the same molecule?
**A.** The normalized growth was 1.02.

**Q.** What about the normalized growth (S. cerevisiae deletion strains, locus YPL241C, strain CIN2, hits give low values) of the same molecule?
**A.** Its normalized growth is 0.998.

**Q.** And the normalized growth (S. cerevisiae deletion strains, locus YPR119W, strain clb2, hits give low values)?
**A.** The normalized growth was 1.

**Q.** What about the normalized growth (S. cerevisiae deletion strains, locus YPR141C, strain kar3, hits give low values) of the same molecule?
**A.** Its normalized growth is 0.993.

**Q.** What about the normalized growth (S. cerevisiae deletion strains, locus YPR163C, strain tif3, hits give low values) of the same molecule?
**A.** The normalized growth was 0.993.

**Q.** What about the normalized growth (S. cerevisiae deletion strains, locus YPR167C, strain met16, hits give low values) of the same molecule?
**A.** The normalized growth was 0.99.

**Q.** And the normalized growth (S. cerevisiae deletion strains, strain wtn01, hits give low values)?
**A.** The normalized growth was 0.992.

**Q.** What about the normalized growth (S. cerevisiae strains, strain wild type, hits give low values) of the same molecule?
**A.** Its normalized growth is 0.999.

— PubChem BioAssay AID1159580 (chemical genetic matrix, 2015)
